The panel holds about 83,000 compounds, 20% with a hit somewhere; the sample as a whole holds those more often.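 The endpoint reported here, percent growth, reads 100 for growth as untreated, 0 for no net growth and -100 for all cells dead.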 The source made the active and inactive calls. The calls were made as follows: active = growth percent below 10; inactive = the rest.
Key:
Assay in all cases: NCI-60 one-dose screen, 48 h (100 = growth as untreated, 0 = no growth, -100 = all killed)
Details in all cases: 10 µM unless noted
[1] = test system: NCI-H23 lung
[2] = test system: NCI-H226 lung
[3] = test system: NCI-H322M lung
[4] = test system: HOP-62 NSCLC
[5] = test system: NCI-H460 lung
[6] = test system: HOP-92 NSCLC
[7] = test system: NCI-H522 lung
[8] = test system: A549/ATCC NSCLC
[9] = test system: 786-0 renal
[10] = test system: COLO 205 colon
[11] = test system: DU-145 prostate
[12] = test system: K-562 leukemia
[13] = test system: MALME-3M melanoma
[14] = test system: MDA-MB-231 breast
[15] = test system: RXF 393 renal
[16] = test system: SF-268 CNS
[17] = test system: SF-295 CNS
[18] = test system: SF-539 CNS
[19] = test system: UACC-257 melanoma
[20] = test system: M14 melanoma

Measured: growth

C=C1CCC2C(C)(CO)C(O)CCC2(C)C1C/C=C1/C(=O)OCC1Oc1ccccc1C (stereo not given)
inactive: [1] 94% | [2] 80% | [3] 98.6% | [4] 101% | [5] 104% | [6] 118% | [7] 23.8% | [8] 89.1% | [9] 98% | [10] 105% | [11] 82.8% | [12] 30.6% | [13] 109% | [14] 109% | [15] 109% | [16] 102% | [17] 97.6% | [18] 81.1% | [19] 83.5% | [20] 67.1%

COc1ccc(/C=C2\N=C(c3ccccc3)N(C(=O)c3ccccc3O)NC2=O)cc1
inactive: [1] 89.7% | [2] 101% | [3] 105% | [4] 99.1% | [5] 98.7% | [6] 75.5% | [7] 100% | [8] 97.3% | [9] 89.8% | [10] 112% | [11] 110% | [12] 86.5% | [13] 89.9% | [14] 84.6% | [15] 105% | [16] 108% | [17] 92.9% | [18] 95.3% | [19] 110% | [20] 98.8%

OCCCCCCNc1ncnc2cc(Cl)ccc12
inactive: [1] 95% | [2] 84.1% | [3] 105% | [4] 88.5% | [5] 94.2% | [6] 74.6% | [7] 87.8% | [8] 95.6% | [9] 100% | [10] 103% | [11] 104% | [12] 84.6% | [13] 100% | [14] 99.7% | [15] 116% | [16] 97.2% | [17] 99% | [18] 92.8% | [19] 90.7% | [20] 96.3%

COc1ccc2[nH]c(=O)c3c4ccccc4cn3c2c1
inactive: [1] 39.4% | [2] 37% | [3] 11.6% | [4] 39.3% | [6] 33.7% | [8] 40.1% | [9] 17.7% | [11] 11.3% | [13] 12.6% | [14] 28.5% | [19] 51.3% | [20] 23.9%
active: [5] 2.51% | [7] 3.62% | [10] 0.252% | [12] 4.25% | [15] -25.2% | [16] 1.5% | [17] -2.6% | [18] 9.14%

Cc1csc(NC(c2ccccc2)c2c(C)nc3ccccn23)n1 (stereo not given)
inactive: [1] 95.6% | [2] 94.8% | [3] 104% | [4] 95.4% | [5] 102% | [6] 68.4% | [7] 95.3% | [8] 99.1% | [9] 100% | [10] 106% | [11] 110% | [12] 88.1% | [13] 97.2% | [14] 96.8% | [15] 122% | [16] 103% | [17] 87.1% | [18] 101% | [19] 94.8% | [20] 95.3%

COc1ccc(/C=C2/C(=O)NC(SCC(=O)N3CCN(c4cc5c(cc4F)c(=O)c(C(=O)O)cn5C4CC4)CC3)=NC2N)cc1OC (stereo not given)
inactive: [1] 102% | [2] 98.5% | [3] 111% | [4] 110% | [5] 107% | [6] 101% | [7] 99% | [8] 107% | [9] 102% | [10] 113% | [11] 104% | [12] 107% | [13] 108% | [14] 106% | [15] 109% | [16] 96.8% | [17] 93.9% | [18] 101% | [19] 108% | [20] 106%

O=C1/C(=C/c2ccc([N+](=O)[O-])cc2)CN(C(=O)CCN2CCC(=NO)CC2)C/C1=C\c1ccc([N+](=O)[O-])cc1
inactive: [2] 15.1% | [8] 21.3%
active: [1] 0.382% | [3] -18.7% | [4] -21.9% | [5] -46.3% | [6] -10.4% | [7] -76.8% | [9] -37.1% | [10] -65.3% | [11] -8.07% | [12] 7.03% | [13] -20.3% | [14] -69.1% | [15] -76.5% | [16] -22.4% | [17] -28.6% | [18] -42.8% | [19] -4.87% | [20] -33.4%
